Bioassay records as filed in PubChem BioAssay.
D2 PAM-1: positively modulates the human D2 dopamine receptor allosterically; HEK293 T-REx D2, calcium flux, EC20 dopamine potentiation; potentiation, % at 10 µM; 0.34% of 340,000 active; AID 485347;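 active means potentiation over 3 SD above the plate norm, cut at about 30% in these data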; further: 0% is about no effect
Target sequence (P14416 whole entry, looked up): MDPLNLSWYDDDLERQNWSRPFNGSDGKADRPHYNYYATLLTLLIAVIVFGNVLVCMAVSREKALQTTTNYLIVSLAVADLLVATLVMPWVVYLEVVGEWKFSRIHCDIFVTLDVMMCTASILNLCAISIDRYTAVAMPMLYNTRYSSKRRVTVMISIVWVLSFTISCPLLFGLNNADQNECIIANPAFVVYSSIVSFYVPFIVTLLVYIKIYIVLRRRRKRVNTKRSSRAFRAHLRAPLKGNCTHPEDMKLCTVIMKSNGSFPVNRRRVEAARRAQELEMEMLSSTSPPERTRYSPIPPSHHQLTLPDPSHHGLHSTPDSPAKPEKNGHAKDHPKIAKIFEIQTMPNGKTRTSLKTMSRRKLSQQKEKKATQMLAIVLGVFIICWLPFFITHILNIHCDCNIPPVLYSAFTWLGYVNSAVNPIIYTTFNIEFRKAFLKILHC
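Tetracycline-induced Hek293 Trex D2 cells, force-coupled to calcium, loaded with no-wash calcium dye. Compound added with 180 s kinetic read for agonism, then EC20 dopamine and a further 180 s read for potentiation.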
D2 PAM-2: human D2 receptor positive allosteric modulation; P14416; DiscoveRx D2 beta-arrestin cells, luminescence, 90 min; 100% = 57 uM dopamine signal; potentiation, % (no concentration beside the values); 0.23% of 360,000 active; AID 624464; in the data active means potentiation above about 50%
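PathHunter beta-arrestin assay in DiscoveRx D2 cells. Compounds were added with an EC20 of dopamine (50 nM final) for 90 min at 37 deg C. Luminescence was read 1 h after detection reagent, with 57 uM dopamine as the EC100 control.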
D2 ag-1: human D2 receptor agonism in beta-arrestin assay; P14416; DiscoveRx PathHunter D2 beta-arrestin, luminescence, 90 min; 100% = 57 uM dopamine signal; activation, % (no concentration beside the values); 0.084% of 360,000 active; AID 624465; in the data active means activation above about 40%
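DiscoveRx PathHunter D2 beta-arrestin cells (2,100/well) attached overnight, then compound-stimulated 90 min at 37 C in HBSS/10 mM HEPES/0.1% Tween-20 buffer; beta-galactosidase complementation read by luminescence after 1 h at ambient temperature. Dopamine 57 uM final (EC100) as control.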
D2 ag-2: activates the human D2 dopamine receptor. 0.53% of 340,000 active. HEK293 T-REx D2 cells, calcium flux agonist mode. activation, % at 2 µM. P14416;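 active means activation over 3 SD above normal in the single-dose calcium agonist read, cut at about 30% in these data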; further: 0% is about no effect
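Calcium-flux readout, 1 cycle/sec over 180 s following compound pin transfer, in inducible HEK293 Trex D2 cells (force-coupled); dopamine controls included. Positive calcium responses during this window marked compounds as potential agonists.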
D2 antagonist: antagonizes the human D2 dopamine receptor. P14416. HEK293 TREx D2 cells, calcium flux, dopamine EC80. inhibition, % at 10 µM. 2% of 340,000 active. AID 485344; in the data active means inhibition above about 30%; inactive means below that, where a call was filed; further: 0% is about no effect
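Compounds are added to dye-loaded, induced HEK293 T-REx cells coupled to calcium release via D2; after a 3 min kinetic read an EC80 dopamine stimulus is given and fluorescence is recorded for 3 more min.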
The depositor's hits bear a star. Rows were chosen to be rich in hits. Some 2.4% of all compounds tested hit in one or more screens of this group.

What do the screens show for `O=C(O)/C=C/c1ccc([N+](=O)[O-])o1`?
D2 PAM-1: 2; D2 PAM-2: 2; D2 ag-1: 14; D2 ag-2: 1; D2 antagonist: 18

How did OCCN(CCO)c1nc(N2CCCCC2)c2nc(N(CCO)CCO)nc(N3CCCCC3)c2n1 do in these assays?
D2 PAM-1: -10; D2 PAM-2: -7; D2 ag-1: 8; D2 ag-2: 42*; D2 antagonist: 22

Results for O=C(NCCCN1CCN(c2ccc(F)cc2)CC1)c1cc2c(Cl)nc3ccccc3c2s1 ?
D2 ag-2: 0

Results for CCN1CCCC1CNC(=O)c1ccc(Sc2ccccc2Cl)c([N+](=O)[O-])c1 (centres undefined) ?
D2 PAM-1: -18; D2 PAM-2: -9; D2 ag-1: -1; D2 ag-2: 0; D2 antagonist: 72*

What do the screens show for `COc1ccccc1OCc1ccc(C(=O)N2CCN(C(=O)c3ccco3)CC2)cc1`?
D2 PAM-1: -6; D2 PAM-2: -8; D2 ag-1: 2; D2 ag-2: 0; D2 antagonist: 35*

What do the screens show for `Cc1ccc(NC(=O)Cn2c(=O)n(CCC(=O)N3CCc4ccccc4C3)c(=O)c3ccccc32)c(C)c1`?
D2 ag-2: 0

What do the screens show for `CCOC(=O)C1CCCN(C/C=C/c2ccccc2)C1` (centres undefined)?
D2 PAM-1: -21; D2 PAM-2: -24; D2 ag-1: 5; D2 ag-2: 5; D2 antagonist: 30*

What do the screens show for `CC(=O)Nc1cccc(Nc2nc3ccccc3n3c(C)nnc23)c1`?
D2 PAM-1: -5; D2 ag-2: 0

Results for Cc1ccsc1C(C(=O)NCc1ccccc1)N(C(=O)c1csnn1)c1ccccc1 (centres undefined) ?
D2 PAM-1: -6; D2 PAM-2: -3; D2 ag-1: -1; D2 ag-2: -1; D2 antagonist: 33*

What do the screens show for `Cc1nc([N+](=O)[O-])c(Br)n1CC(=O)c1ccc(F)cc1`?
D2 PAM-1: 8; D2 PAM-2: 4; D2 ag-1: -1; D2 ag-2: 1; D2 antagonist: 34*

Results for O=C(c1cc(S(=O)(=O)N2CCCC2)c[nH]1)N1CCN(c2cccc(Cl)c2)CC1 ?
D2 PAM-1: 1; D2 ag-2: 0

What do the screens show for `O=C(COC(=O)/C=C/c1cccs1)Nc1ccc(F)cc1`?
D2 PAM-1: 11; D2 PAM-2: -6; D2 ag-1: -1; D2 ag-2: 0; D2 antagonist: 6

How did CC(CCc1ccccc1)NC(=O)COC(=O)c1ccc([N+](=O)[O-])cc1 (centres undefined) do in these assays?
D2 PAM-1: 38*; D2 PAM-2: 5; D2 ag-1: 0; D2 ag-2: 0; D2 antagonist: -12

How did Cc1cc(C)cc(OC(=O)N2CCOCC2)c1 do in these assays?
D2 PAM-1: 9; D2 PAM-2: 11; D2 ag-1: -3; D2 ag-2: 0; D2 antagonist: 38*

What do the screens show for `O=C(Nc1ccccc1)N1CCc2ccccc21`?
D2 PAM-1: -11; D2 PAM-2: -7; D2 ag-1: -3; D2 ag-2: 0; D2 antagonist: -12

How did CCC(C)NCCOc1cc(C)cc(C)c1C (centres undefined) do in these assays?
D2 PAM-1: -20; D2 PAM-2: -15; D2 ag-1: -6; D2 ag-2: 1; D2 antagonist: 51*

Results for CCNc1nc(NC(C)(C)C)nc(N(C#N)CC)n1 ?
D2 PAM-1: 31*; D2 PAM-2: -8; D2 ag-1: -1; D2 ag-2: 1; D2 antagonist: -26

Results for COc1cccc(OC)c1Oc1ccc(C(F)(F)F)cn1 ?
D2 PAM-1: 9; D2 PAM-2: -5; D2 ag-1: 2; D2 ag-2: 0; D2 antagonist: 66*

Results for COc1ccc(OCC(=O)Nc2ccc3c(c2)nc(CCN2CCN(c4ccccn4)CC2)n3C)cc1 ?
D2 PAM-2: -18; D2 ag-1: 7

Results for Cc1cc(C)cc(CSc2ccc(S(=O)(=O)N3CCCC3)cn2)c1 ?
D2 PAM-1: -13; D2 PAM-2: 0; D2 ag-1: 0; D2 ag-2: 1; D2 antagonist: 0
